# Compound activity (PubChem)
# hcDAF12 agonist – activates DAF-12 receptor from parasite H. contortus; HEK293 hcDAF-12 lit1-tk-luc reporter, luminescence; 0% DMSO, 100% Δ7-dafachronic acid; 370,000 tested, 1.4% active; activation, % at 6.8 µM; AID 652067;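 active = activation above the mean of all tested compounds plus 3 SD, cut at about 5.5% in these data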;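 also: 100% = response to 3 µM Δ7-dafachronic acid high control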
# DAX1 inh-1 – DAX1 (NR0B1) inhibition, primary screen; 370,000 tested, 1.1% active; HEK293T StAR-luciferase reporter, SF-1/DAX-1 repression relief; inhibition, % at 6.8 µM;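 active = inhibition above the mean over all tested compounds plus 3 SD, cut at about 3.6% in these data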;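 also: 0% = DAX-1 cells with DMSO and 100% = cells lacking DAX-1 with DMSO; higher inhibition means more luminescence from relief of DAX-1 repression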
# DAX1 inh-2 – inhibitors of human orphan nuclear receptor DAX1 (NR0B1). P51843. HEK293 Gal4-DAX1 luciferase reporter, luminescence. inhibition, % at 6.75 µM. 340,000 tested, 0.99% active. AID 504766;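 active = inhibition above the mean over all tested compounds plus 3 SD, cut at about 4.2% in these data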;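 also: 0% = DAX1-transfected cells with DMSO and 100% = empty-vector control cells with DMSO; inhibition shows as a rise in luminescence from relieved DAX1 repression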
# Target sequence (P51843 207-470 limits assumed): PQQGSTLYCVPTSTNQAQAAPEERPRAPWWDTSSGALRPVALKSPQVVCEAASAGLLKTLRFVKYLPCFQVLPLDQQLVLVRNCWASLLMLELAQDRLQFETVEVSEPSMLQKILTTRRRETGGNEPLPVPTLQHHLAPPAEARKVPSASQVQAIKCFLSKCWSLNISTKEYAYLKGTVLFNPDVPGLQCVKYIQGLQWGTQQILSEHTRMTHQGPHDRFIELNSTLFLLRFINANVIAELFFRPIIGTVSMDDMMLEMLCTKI
# ssDAF-12 act – activators of S. stercoralis DAF-12 nuclear receptor; HEK293 ssDAF-12/GRIP1 lit1-tk-luc reporter, luminescence; % of 3 µM dafachronic acid response; activation, % at 6.8 µM; 370,000 tested, 1% active; AID 652126;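 active = activation above the mean over all tested compounds plus 3 SD, cut at about 0.9% in these data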;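 also: 0% = DMSO-only wells and 100% = 3 µM delta7-dafachronic acid wells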
# hgDAF12 agonist – agonists of H. glycines DAF-12 nuclear receptor; activation, % at 6.8 µM; AID 687014; HEK293 GAL4-hgDAF12 UAS-luciferase reporter, agonist luminescence; normalized to butyrate control; 370,000 tested, 1.8% active;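 active = activation above a cutoff set at the mean of all screened compounds plus 3 SD, cut at about 10% in these data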;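 also: 0% = DMSO wells and 100% = sodium butyrate wells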
# An asterisk follows results filed as active; x = no result given. Only some compounds are listed: those with a hit (about 4.1% of all), similar ones and a draw of the others.
SMILES,hcDAF12 agonist,DAX1 inh-1,DAX1 inh-2,ssDAF-12 act,hgDAF12 agonist
OC1c2cc(Cl)ccc2-c2c(Cl)cc(Cl)cc21 (centres undefined),4,-2,5.4*,0,2
COc1ccc(C2SCC(C(=O)O)N2C(C)=O)cc1OC (centres undefined),4,0,8.4*,-1,0
CCN(C)C1CN(Cc2cn(Cc3ccc(C(F)(F)F)cc3)nn2)S(=O)(=O)C1 (centres undefined),1,4.1*,x,-1,-2
CC(=O)c1sc(Nc2ccccc2)nc1C,2,0,x,-1,4
OC(COc1ccc2ccccc2c1)CN1CCN(c2ccc(F)cc2)CC1 (centres undefined),0,0,6.9*,0,0
CCOC(=O)C1=C(C)Nc2nc(C)nn2C1c1ccc(OC)c(OC)c1 (centres undefined),1,0,4.6*,-1,2
Cc1cc2nc(C(C)(C)C)c(Cc3cccc(Cl)c3)n2c(C)c1Br,3,0,x,-1,2
Cc1cc(Oc2cccnc2)ccc1NC(=O)Cc1c[nH]c2ccccc12,4,-1,x,0,3
CCC[C@H]1[C@@H](OC(=O)NCc2ccc(Cl)c(Cl)c2)CC[C@@]23CCCN2C(=O)CCC[C@@H]13,-4,x,x,-3,2
c1ccc2c(c1)Nc1cc3ccccc3cc1O2,4,0,1,0.9*,5
O=C(NCCNC(=O)c1ccccc1)c1ccccc1,-1,0,0,-1,1
C=CCSc1nc2c(C(=O)OCC)nnn2c2ccccc12,2,0,0,0,0
CCOC(=O)C(C(=O)OCC)C(Nc1cccc(Br)c1)c1ccccc1 (centres undefined),-1,-1,-3,-2,-1
CCOC(=O)c1sc(Nc2nc(C)cc(OC)n2)nc1C,5,0,4.5*,-1,-1
Nc1ccc(-c2nc3ccc(-c4nc5ccccc5o4)cc3[nH]2)cc1,-1,-1,-2,-1,-1
COCCC(=O)N1CCC(Oc2ccc(C(=O)NCCSC)cc2)CC1,0,0,6.9*,-1,0
Cc1ccc(OCC(=O)N/N=C2/SCC(=O)N2Cc2ccco2)cc1,-2,1,6.9*,-1,0
CC(=O)N1CCN(C(=S)NC(=O)c2ccc(S(=O)(=O)N3CCOCC3)cc2)CC1,-4,-1,4.7*,-1,1
CC(C)(C)n1ncc2c(=O)n(CC(=O)Nc3ccc(Cl)cc3)cnc21,-2,0,0,-1,0
Cc1cc(Cl)ccc1NC(=S)Nc1ccccn1,1,0,4.3*,0,6
CCCc1cc(=O)oc2cc(OCC(=O)Nc3ccccn3)ccc12,1,4.0*,1,0,9
COc1ccc(-c2nnc(SCC(=O)Nc3ccc(Oc4ccccc4)cc3)n2Cc2ccco2)cc1,0,-2,x,-1,1
CC(C)c1ccc(CNc2ccc([N+](=O)[O-])cn2)cc1,3,3.9*,1,-1,12*
CCOC(=O)c1sc2nc3c(SCCC(=O)O)cc(C(=O)c4cc(OC)ccc4O)cn3c(=O)c2c1C,-1,-1,-1,-1,5
CCOc1ccc(C2CC(c3cccc(OC)c3)Nc3nc(N)nn32)cc1 (centres undefined),-1,2,4.7*,-1,0
SMILES,hcDAF12 agonist,DAX1 inh-1,DAX1 inh-2,ssDAF-12 act,hgDAF12 agonist
COc1ccc(S(=O)(=O)N2CCCCCC2)c2ccccc12,0,0,x,-1,0
c1ccc(Cn2c(SCc3nc4ccccc4s3)nnc2-c2ccco2)cc1,2,-1,0,0,1
O=C(c1cc2cc(Cl)ccc2[nH]1)N1CCN(C(=O)c2ccco2)CC1,5.9*,1,0,0,1
CCNC(=O)N1CCN(c2ccc(N3CCN(Cc4ccccc4)[C@@H](C)C3)c(C)c2)[C@H](C)C1,-2,-2,x,-2,-2
CCCCN1CN2CCc3ccccc3C2CS1(=O)=O (centres undefined),-5,1,x,-1,0
Cc1ccc(SCC(=O)c2ccc[nH]2)cc1,0,0,1,-1,11*
CCOC(=O)c1cnc2c(N=Nc3ccccc3)c(N)nn2c1N,1,2,0,0.9*,7
c1cncc(-c2nc3ccccc3o2)c1,-1,1,0,-1,1
CN1CCC(=NOc2ccc([N+](=O)[O-])cc2)CC1,0,2,4.7*,-1,10
CCN(CC)CCCNC(=O)C(C)n1c2ccccc2c2nc(=O)cc(C)n21 (centres undefined),-1,1,5.4*,-1,-1
COc1cccc(CC2(CO)CCCN(Cc3cn(C)c4ccccc34)C2)c1 (centres undefined),2,0,-1,0,1
CC(C)=CC(=O)Nc1nnc(-c2ccccc2C)s1,0,2,5.2*,-1,6
N=c1oc2ccccc2cc1C(=O)Nc1ccccc1,5.9*,2,4,0,13*
CC(C)C[C@H]1CN(CCCC[C@@H]2CNC(=O)C(=O)N2CC2CCCCC2)C(=O)C(=O)N1Cc1ccccc1,-2,0,x,-1,11*
Cc1noc(NS(=O)(=O)c2ccc(N/C=C\C(=O)c3ccncc3)cc2)c1C,-1,1,2,-1,0
CSCCC(c1nc2ccccc2[nH]1)n1c(-c2ccc(C)cc2)nc2ccccc21 (centres undefined),2,1,x,1,3
COc1ccc(C(=O)CNc2ccc3ccccc3c2)cc1,5.9*,0,x,0,9
COc1cccc(NC(=S)Nc2cc(C)cc(C)n2)c1,5,1,5.3*,1.7*,6
CC1(C)CNc2cc([N+](=O)[O-])ccc2S1,0,0,-1,-1,4
COC(=O)[C@]12C[C@H](CC(=O)N3CCCC3)C(=O)N(Cc3ccco3)C1=C[C@H](C1CCCC1)O[C@@H]2C,-2,-1,x,-1,-1
COc1ccc(C(=O)Nc2ccc(CN3CCS(=O)(=O)CC3)cc2)cc1,0,1,4.4*,-2,-1
Cn1cccc1C(=O)C(=O)Nc1cc(Cl)cc(Cl)c1,-1,1,0,0,4
O=C(NCCc1c[nH]c2ccccc12)c1cc([N+](=O)[O-])cc([N+](=O)[O-])c1,5,0,-1,0.9*,-1
O=C(NNC(=S)Nc1ccccc1)C1CC1,1,1,1,-2,-2
CC(C)(C)c1ccc(C(=O)Nc2cc(Cl)c(F)cc2C(=O)O)cc1,-1,x,x,0,4
COc1ccc(CCNC(=O)c2cc3ccccn3n2)cc1,-1,0,x,-1,-2
Cc1ccccc1C(=O)NC1CCCCN(Cc2cccc(Cl)c2)C1=O (centres undefined),-3,-1,x,1.0*,2
COc1ccc(NC(=O)Cc2cccs2)c(OC)c1,1,1,-1,0,10*
Cc1cccc(NC(=O)COc2ccc3c(c2)CCC3)n1,2,3.8*,1,-1,6
